From PubChem
SMN2 splice up: enhancers of SMN2 splice variant expression; HEK293 SMN2-luciferase splicing reporter, luminescence, 30-36 h; Potency, µM (top dose mostly 46.1 µM), for inactives: top-dose activity change, positive = activation, hits mostly activators; hit rate 2.8% among 210,000; AID 1458; further: % of control where 0% means no effect; nearly all actives have a fitted effect of over 55% in size
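HEK293 cells carry an SMN2 […]–luciferase reporter in which exon 7 inclusion puts luciferase in frame. Cells were plated 10-12 h before compound addition, then incubated 30-36 h at 37C. ONE-Glo luminescence was read; sodium butyrate at 4.5 mM final served as control.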
Rab9 prom act: activators of Rab9 promoter. Huh7 Rab9 promoter-luciferase reporter, luminescence, 24 h. Potency, µM (highest dose often 9.22 µM), without a hit: top-dose activation, negative = inhibition, actives largely listed as activators. hit rate 2.8% among 320,000; further: % of control where 0% means no effect; nearly all actives have a fitted effect of over 60% in size
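Measured in stably transfected Huh7 cells bearing a Rab9 promoter–luciferase construct: 24 h compound treatment at 37 °C, followed by luminescence detection.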
ELG1 genotox: genotoxicity induction in ELG1-luciferase HEK293T cells; HEK293T ELG1-luciferase reporter, luminescence, 16 h; Potency, µM (top dose mostly 46 µM), for inactives: at the highest dose activity change, positive = activation, usual class: activators; hit rate 1.3% among 330,000; AID 504466; further: % of control where 0% means no effect; nearly all actives have a fitted effect of over 60% in size
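ELG1-luciferase HEK293T cells, 2,000/well; compound pinned in; 16 hr, 37 °C, 5% CO2; ONE-Glo, 30 min RT; luminescence on CCD imager.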
NPC1 prom act: activates the NPC1 promoter. Huh7 NPC1 promoter luciferase reporter, 24 h. Potency, µM (highest dose often 9.22 µM), for inactives: at the top dose activation, most hits filed as activators. hit rate 2.4% among 320,000. AID 485313; further: % of control where 0% means no effect; nearly all actives have a fitted effect of over 60% in size
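In 1536-well qHTS, Huh7 cells harboring an NPC1 promoter–luciferase construct received compound for 24 h; activation was quantified by luminescence following luciferase reagent addition.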
FLuc counter: firefly luciferase modulation, counter-screen for miR-21 project. P08659. purified FLuc, Km substrates, luminescence inhibition. Potency, µM (series often up to 57.5 µM), for inactives: at the highest dose activity change, negative = inhibition, most hits filed as inhibitors. hit rate 6.9% among 360,000. AID 588342;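 further: plate controls were vehicle for no effect and reference inhibitor for full effect; nearly all actives have a fitted effect of over 55% in size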
Target sequence (P08659 whole entry, looked up): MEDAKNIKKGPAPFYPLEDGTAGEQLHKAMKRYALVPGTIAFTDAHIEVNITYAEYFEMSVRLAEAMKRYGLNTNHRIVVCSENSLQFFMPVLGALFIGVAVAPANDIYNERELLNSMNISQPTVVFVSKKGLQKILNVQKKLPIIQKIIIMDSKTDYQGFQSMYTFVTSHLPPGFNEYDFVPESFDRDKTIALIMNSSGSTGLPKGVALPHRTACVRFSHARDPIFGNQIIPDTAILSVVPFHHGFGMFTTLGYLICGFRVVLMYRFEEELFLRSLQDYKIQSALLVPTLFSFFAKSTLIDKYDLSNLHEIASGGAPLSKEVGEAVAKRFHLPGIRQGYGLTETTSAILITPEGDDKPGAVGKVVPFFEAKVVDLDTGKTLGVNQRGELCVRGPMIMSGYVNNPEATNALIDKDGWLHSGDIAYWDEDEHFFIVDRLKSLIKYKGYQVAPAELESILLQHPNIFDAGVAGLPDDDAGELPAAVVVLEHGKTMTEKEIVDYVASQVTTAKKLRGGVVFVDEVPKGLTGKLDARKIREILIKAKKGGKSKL
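Purified P. pyralis luciferase, 10 nM final, with Km-level 10 uM D-luciferin and 10 uM ATP in 50 mM Tris acetate pH 7.5, 10 mM Mg acetate, 0.01% Tween-20, 0.05% BSA; 6-point qHTS titration about 60 µM downward; luminescence read.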
The depositor's hits bear a star; u = inconclusive; x = not tested or not shown; [ ] = dose if it differs, or a comment. Rows were chosen to be rich in hits. Some 7.5% of all compounds tested hit in one or more screens of this group. The call rests on the fitted dose curve; in most records, active means well fitted curve in the direction sought with a large enough effect; inconclusive means small, poorly fitted or top-dose-only effect, or another doubt; inactive means no such curve, though single readings can be large; an effect the other way counts as inactive or inconclusive. Potency means the concentration at half of the fitted maximal effect.

SMILES	SMN2 splice up	Rab9 prom act	ELG1 genotox	NPC1 prom act	FLuc counter
CCCCn1c(N)c(N(CCC(C)C)C(=O)CSc2nnc(Nc3ccccc3)s2)c(=O)[nH]c1=O	11.6%	1.5%	7.0%	-0.2%	23.9µM*
COc1ccc(-c2cn3cc(C)ccc3n2)cc1Br	2.24µM*	1.26µM*	u	0.891µM*	0.477µM*
COc1ccc(CC(=O)Nc2cccc(-c3csc(C)n3)c2)cc1	10.2%	-2.7%	-0.6%	-0.8%	u
Cc1ccsc1/C=C1\CCc2ccccc2C1=O	10µM*	0.794µM*	u	u	0.19µM*
COc1ccc2nc(N3CCN(C(=O)C4COc5ccccc5O4)CC3)sc2c1 (stereo unspecified)	x	2µM*	8.9%	2.82µM*	6.01µM*
Cc1ccc2nc(-c3ccc(Br)o3)oc(=O)c2c1	26.7%	-1.7%	11.0%	-2.3%	2.39µM*
CCOC(=O)C1CCCN(S(=O)(=O)c2cc3c4c(c2)CC(=O)N4CCC3)C1 (stereo unspecified)	x	x	x	x	4.3%
CCC(=O)NCCc1nc2cc(NC(=O)c3cccc(Br)c3)ccc2n1C	x	x	x	x	21.3µM*
O=C(CCCC(=O)N/N=C\c1ccccn1)N/N=C\c1ccccn1	x	1.0%	0.5%	-2.9%	5.2%
O=C1/C(=C\c2ccc3ccccc3c2)CCCc2ccccc21	-51.0%	22.3%	9.2µM*	-1.8%	2.13µM*
COc1ccc(C(=O)Nc2nc3n(n2)C(c2ccc(Cl)cc2)C=C(c2ccccc2)N3)cc1OC (stereo unspecified)	-3.4%	x	x	x	u
Cn1c(SCC(=O)N2CCCC2=O)nc2ccccc21	10.0%	1.8%	9.9%	0.9%	3.7%
Cc1ccc(S(=O)(=O)N2CCN(Cc3csc(C)n3)CC2)cc1	x	7.5%	1.9%	1.9%	-0.7%
CC1(C)CC(=O)C(C(c2ccncc2)C2C(=O)CC(C)(C)CC2=O)C(=O)C1	-3.0%	-2.3%	-0.4%	1.6%	1.6%
O=C(Cn1nnc(-c2ccc3c(c2)OCO3)n1)Nc1ccccc1C(=O)O	x	26.7%	u	u	15.1µM*
CN(C)c1ccc(/C=N/NC(=O)c2cccc(N3CCCC3=O)c2)cc1	3.8%	15.2%	9.3%	4.1%	10.7µM*
O=C(Nc1ccc2nc(-c3cccnc3)[nH]c2c1)c1ccco1	11.3%	-3.7%	-1.0%	-3.4%	u
Cc1ccc(OCC(=O)NC(=S)Nc2ccccn2)c(Br)c1	x	2.82µM*	0.13µM*	1.58µM*	0.19µM*
O=C(c1ccc(C(=O)N2CCCc3ccccc32)s1)N1CCCc2ccccc21	-38.4%	0.3%	-8.6%	-0.7%	-1.3%
N#CCC(=O)Nc1ncc(Cc2ccccc2Cl)s1	-1.8%	4.1%	-3.9%	-7.8%	-4.1%
Cc1ccc(C(=O)O/N=C(\N)Cc2cccs2)cc1[N+](=O)[O-]	x	3.16µM*	u	2.24µM*	0.1%
CC(Cl)c1cc(-c2ncc(C(F)(F)F)cc2Cl)no1 (stereo unspecified)	6.8%	1.7%	7.1%	-1.9%	u
CN1c2ccccc2C(=O)C(=C2SCCCS2)S1(=O)=O	x	-3.3%	-1.3%	0.7%	19µM*
Cc1nnc(NC(=O)c2cc3ccccc3o2)s1	x	u	u	u	6.01µM*
Nc1nn2c(-c3ccccc3)cc(=O)[nH]c2c1N=Nc1ccc(Br)cc1	-58.1%	1.7%	-13.3%	-1.0%	21.3µM*
SMILES	SMN2 splice up	Rab9 prom act	ELG1 genotox	NPC1 prom act	FLuc counter
Cc1ccc(N2Cc3ccccc3C2=S)cc1	11.2µM*	2.51µM*	-9.5%	2.82µM*	4.78µM*
Cc1ccc(-c2cc(C(=O)N3CCOCC3)c3ccccc3n2)cc1	13.4%	17.9%	25.1%	7.3%	10.7µM*
O=C(O)CCC(=O)N1CCCC1C(=O)O (stereo unspecified)	-11.7%	-4.4%[46.1 µM]	x	1.7%[46.1 µM]	x
CCOC(=O)NC(=O)/C(C#N)=C\Nc1ccc(Cl)cc1Cl	-8.1%	u	16.1%	-22.6%	13.5µM*
COc1ccc(Br)c(-c2nnc(CS(=O)(=O)c3ccccc3)o2)c1	x	2.82µM*	u	u	19µM*
O=C(NCCN1CCOCC1)c1cc(-c2ccc(Cl)cc2Cl)on1	x	5.0%	22.7%	27.4%	10.7µM*
Cc1ccc(-c2cc(C(=O)NCCN3CCOCC3)no2)cc1	-3.9%	2.7%	6.1%	2.3%	u
CCN(CC)S(=O)(=O)c1nnc(NC(=O)c2ccccc2Cl)s1	x	x	x	x	-2.6%
COc1ccc(/C=C/C(=O)c2cc3c(cc2N)OCO3)cc1	u	u	u	u	2.13µM*
CCOC(=O)c1sc(NC(=O)Cc2ccc(C)cc2)nc1C	5.6%	-2.6%	-4.7%	-4.9%	-16.1%
CCCC(=O)c1ccc(N2CCCCCC2)c(F)c1	26.0%	3.55µM*	u	3.16µM*	8.49µM*
O=C(c1cc2c(=O)n3ccccc3nc2s1)N1CCN(c2cccc(Cl)c2)CC1	x	-0.5%	u	-1.9%	2.4%
Cc1cccc(NC(=O)c2cc3c(=O)n(Cc4ccco4)ccc3nc2C)c1	x	x	x	x	-7.7%
Cc1ccccc1/C=C1\CCCc2ccccc2C1=O	10µM*	0.891µM*	u	3.98µM*	2.39µM*
COc1ccc2nc(-c3ccc(Cl)cc3)cc(C(=O)O)c2c1	x	1.0%	8.3%	2.1%	8.49µM*
COc1cc(NC(=O)CSc2nnc3n2C(C)(C)Cc2ccccc2-3)cc(OC)c1	-34.1%	0.9%	-12.2%	-0.9%	0.3%
O=c1c2ccccc2oc2ccc(Oc3ccccc3)cc12	x	1.78µM*	u	2.82µM*	4.26µM*
Cc1ccc(-c2noc(CCCc3ccccc3)n2)cc1	5.4%	10.1%	13.7%	28.6%	23.9µM*
CCCCN(CCCC)S(=O)(=O)c1ccc(NC(=O)Cc2cccs2)cc1	2.4%	-11.0%	-4.8%	-4.5%	-8.0%
Cc1cc(-c2csc(NC(=O)c3cc4ccccc4o3)n2)c(C)n1C	1.9%	22.7%	5.8%	13.5%	9.53µM*
O=C(Nc1ccccc1-c1nc2ccccc2s1)c1ccc(Br)o1	-23.7%	0.4%	-0.7%	-0.1%	3.4%
COc1ccc(-c2cc3nc4c(c(N5CCC6(CC5)OCCO6)n3n2)CCC4)cc1	x	-0.5%	-0.5%	-4.1%	-2.7%
CC1CCCCN1C(=O)CSc1nnc(-c2ccccc2F)o1 (stereo unspecified)	x	2.51µM*	u	2.51µM*	u
